Measured values taken from PubChem BioAssay AID2654 (Johns Hopkins Ion Channel Center, 2010).
Measured potencies and affinities stand elsewhere.

Molecular target: Potassium voltage-gated channel subfamily KQT member 2 (Rattus norvegicus) (UniProt O88943)
Assay: retigabine-insensitive KCNQ2 potentiators, concentration-response, dose response, cell-based, retigabine-insensitive compounds (AID 2654)
Details: KCNQ2-CHO cells, automated patch clamp current potentiation; at 30 µM (top of the series);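 active = increase of the KCNQ2 potassium channel current at -35 mV by at least one tested dose; inactive = no tested dose increases that current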

Sequence of Potassium voltage-gated channel subfamily KQT member 2 (Rattus norvegicus) (O88943 whole entry, looked up): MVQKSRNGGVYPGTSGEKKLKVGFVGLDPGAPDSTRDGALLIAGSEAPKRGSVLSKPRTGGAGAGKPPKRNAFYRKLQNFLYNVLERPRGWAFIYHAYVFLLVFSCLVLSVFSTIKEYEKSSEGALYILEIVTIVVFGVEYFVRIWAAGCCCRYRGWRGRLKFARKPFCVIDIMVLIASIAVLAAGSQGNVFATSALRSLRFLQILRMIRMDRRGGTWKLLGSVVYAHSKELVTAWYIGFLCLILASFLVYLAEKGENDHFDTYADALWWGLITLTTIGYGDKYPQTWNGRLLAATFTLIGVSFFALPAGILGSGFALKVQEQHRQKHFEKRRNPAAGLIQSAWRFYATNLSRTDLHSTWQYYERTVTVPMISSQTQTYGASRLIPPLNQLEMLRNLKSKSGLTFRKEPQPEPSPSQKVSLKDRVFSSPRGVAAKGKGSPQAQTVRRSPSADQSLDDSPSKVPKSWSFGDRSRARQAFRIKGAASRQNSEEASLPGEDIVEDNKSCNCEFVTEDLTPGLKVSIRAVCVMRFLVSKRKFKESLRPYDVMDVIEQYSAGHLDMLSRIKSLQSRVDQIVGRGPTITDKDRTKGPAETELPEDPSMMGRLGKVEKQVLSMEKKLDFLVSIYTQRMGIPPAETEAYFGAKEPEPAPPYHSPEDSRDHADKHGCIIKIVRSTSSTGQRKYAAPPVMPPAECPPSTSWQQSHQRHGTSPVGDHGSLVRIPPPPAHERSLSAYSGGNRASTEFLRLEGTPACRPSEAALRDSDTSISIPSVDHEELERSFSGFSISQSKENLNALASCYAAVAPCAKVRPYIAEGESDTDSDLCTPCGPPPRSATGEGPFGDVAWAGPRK

potentiation, inactive:
O=C(NCc1ccc(Cl)cc1Cl)Nc1ccc(Br)nc1 8.28, Cc1ccc(CNC(=S)Nc2cccnc2)cc1 -2.47, Cc1cncc(NC(=O)NCc2ccc(Cl)cc2Cl)c1 -19.5
